This is part of a sample that, as a whole, favours compounds with a hit. Of some 83,000 tested, about 20% had one in any assay.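 Each cell line was grown in a 96-well plate and treated with one concentration of compound for 48 hours. Values below 10 were considered active.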 The source made the active and inactive calls.
Test system: OVCAR-8 ovarian
Assay: NCI-60 one-dose screen, 48 h (100 = growth as untreated, 0 = no growth, -100 = all killed)
Conditions: 10 µM unless noted

Structure (SMILES)	growth
CN(C)CCS(=O)(=O)Nc1cc(-c2ccc3ncnc(Nc4ccc(F)c(Cl)c4)c3c2)cnc1Cl	13.7% (inactive)
C=C1C(=O)O[C@H]2[C@H]1CC/C(COC(=O)c1ccc(Cl)nc1)=C\CC[C@@]1(C)O[C@@H]21	-8.23% (active)
C=CC(=O)NC(=O)Nc1ccccc1Cl	84.5% (inactive)
Nc1nc(-c2cc3c(cc2Cl)NC(=O)/C3=C/c2ccc(Cl)cc2)cs1	50.8% (inactive)
COc1cc2ncn3c(=O)c4c5c(sc4nc3c2cc1OC)CCCCC5	102% (inactive)
CCn1cc(C(=O)O)c(=O)c2cc(F)c(N3CCN(CC(=O)Nc4ccc(C(C)=O)cc4)CC3)cc21	100% (inactive)
CCNC(=O)Oc1ccc(/C(=C(/CC)Cc2ccccc2)c2ccc(OCCN3CCOCC3)cc2)cc1	57.8% (inactive)
CCCCCCCCCCCCCCCCNc1ccccc1	91.8% (inactive)
CC(/C=C/C=C(\C)[C@H](O)[C@H](C)C(=O)O[C@H]1C[C@H](C)C=C2C=C[C@@]3(C)O[C@@H](O)CC(=O)[C@]3(C)[C@H]21)=C\C=C\C(=O)O	21.6% (inactive)
COc1ccc2c(c1)OC(N(C(C)=O)C(C)=O)=C(C#N)C2c1ccc(F)cc1 (centres undefined)	38.5% (inactive)
N#Cc1c(N)nc(Cl)c(C#N)c1C(=O)c1ccccc1	36.8% (inactive)
CCCCCCCC(=O)SCC/C=C/[C@@H]1CC(=O)NCc2nc(cs2)C2=N[C@@](C)(CS2)C(=O)N[C@@H](C(C)C)C(=O)N1	5.08% (active)
COC(=O)c1ccc2c(c1)Oc1ccc(Cl)cc1-c1cc(C)nn1-2	72.8% (inactive)
Nc1n[nH]c2cccc(C#Cc3cccc(NC(=O)c4cccc(C(F)(F)F)c4)c3)c12	47.2% (inactive)
Cc1ccc(NC(=O)CN2CCOCC2)cc1Cl	92% (inactive)
C=C1C(=O)O[C@H]2[C@H]1CC/C(COC(=O)c1ccc(C#N)cc1)=C\CC[C@@]1(C)O[C@@H]21	1.03% (active)
C=CC(C)(O)CCC1C(=C)CCC2C(C)(C)CCCC12C (centres undefined)	114% (inactive)
CCOC(=O)c1noc2c1CCc1cn(Cc3cc(OC)cc(OC)c3)cc1-2	107% (inactive)
Nc1nc(Nc2ccc(OCc3cccc(F)c3)cc2)c2c(n1)[nH]c1ccc(O)cc12	-61.7% (active)
C#C[C@@]1(O)[C@@H](CO)O[C@@H](n2cc(Br)c3c(Cl)ccnc32)[C@@H]1O	-42.5% (active)
C=C1C(=O)O[C@H]2[C@H]1CC/C(CNC(=O)/C1=C/CC[C@@]3(C)O[C@H]3[C@H]3OC(=O)C(=C)[C@@H]3CC1)=C\CC[C@@]1(C)O[C@@H]21	92.2% (inactive)
COc1ccc(N)c(S)c1	90.6% (inactive)
C=CC(=O)Nc1cccc(Nc2nc(Nc3ccc(OCCOC(F)F)cc3)ncc2F)c1	46% (inactive)
O=C(c1ccccc1)[C@H]1[C@@H]2CCCN2[C@]2(C(=O)Nc3ccc(F)cc32)[C@]12C(=O)Nc1ccccc12	88.8% (inactive)

From PubChem BioAssay (NCI)
